Source: PubChem BioAssay (EPA / NIEHS)
Calls of active or inactive are those of the source. Rule for the calls: active = hit-call score of the fitted dose curve at least 0.9, where 1 is the maximum; inactive = score below 0.9.

Tests used:
[1] = read-out: CFLAR gene, CFLAR (gene 8837); assay: LTEA_HepaRG_CFLAR: Life Technologies and Expression Analysis (LTEA) Assay for CFLAR gene using HepaRG (AID 2283455); conditions: mRNA level, 48 h; actives raise or lower the signal
Procedure, shortened: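 Differentiated HepaRG cells in serum-free induction medium were exposed 48 h in duplicate to eight half-log concentrations up to 100 uM in 0.5% DMSO; mRNA measured by TaqMan qRT-PCR, normalized to ACTB, GAPDH, POLR2A; bidirectional fitting versus DMSO.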

[2] = read-out: Forkhead box O1 (FOXO1), FOXO1 (gene 2308); assay: LTEA_HepaRG_FOXO1: Life Technologies and Expression Analysis (LTEA) Assay for Forkhead box O1 (FOXO1) using HepaRG (AID 2283456); conditions: mRNA level, 48 h; actives raise or lower the signal
Procedure, shortened: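 Differentiated HepaRG cells, in serum-free induction medium with 0.5% DMSO, exposed 48 h in duplicate to 8-point half-log series from 100 uM. FOXO1 mRNA measured by TaqMan qRT-PCR, normalized to ACTB, GAPDH, POLR2A; bidirectional fit versus DMSO.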

[3] = read-out: growth arrest and DNA damage 45 (GADD45A), GADD45A (gene 1647); assay: LTEA_HepaRG_GADD45A: Life Technologies and Expression Analysis (LTEA) Assay for growth arrest and DNA damage 45 (GADD45A) using HepaRG (AID 2283458); conditions: mRNA level, 48 h; actives raise or lower the signal
Procedure, shortened: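 Differentiated HepaRG cells exposed 48 h in serum-free induction medium to 8 concentrations, top 100 uM in half-log steps, 0.5% DMSO. GADD45A mRNA quantified by qRT-PCR, normalized to ACTB, GAPDH and POLR2A; bidirectional fit versus DMSO.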

[4] = read-out: Forkhead box O3 (FOXO3), FOXO3 (gene 2309); assay: LTEA_HepaRG_FOXO3: Life Technologies and Expression Analysis (LTEA) Assay for Forkhead box O3 (FOXO3) using HepaRG (AID 2283459); conditions: mRNA level, 48 h; actives raise or lower the signal
Procedure, shortened: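 Differentiated human HepaRG cells, 48 h post-plating, exposed in duplicate for 48 h in serum-free induction medium; 8-point half-log series from 100 uM in 0.5% DMSO. FOXO3 mRNA by TaqMan qRT-PCR, normalized to ACTB/GAPDH/POLR2A; bidirectional fit versus DMSO.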

[5] = read-out: ABC Transporter (ABCB1), ABCB1 (gene 5243); assay: LTEA_HepaRG_ABCB1: Life Technologies and Expression Analysis (LTEA) Assay for ABC Transporter (ABCB1) using HepaRG (AID 2283460); conditions: mRNA level, 48 h; actives raise or lower the signal
Procedure, shortened: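 HepaRG cells exposed in duplicate for 48 h in serum-free induction medium to eight half-log concentrations up to 100 uM in 0.5% DMSO. ABCB1 mRNA quantified by qRT-PCR, normalised to ACTB, GAPDH and POLR2A; fitted bidirectionally versus DMSO.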

[6] = read-out: growth arrest and DNA damage 45 (GADD45B), GADD45B (gene 4616); assay: LTEA_HepaRG_GADD45B: Life Technologies and Expression Analysis (LTEA) Assay for growth arrest and DNA damage 45 (GADD45B) using HepaRG (AID 2283461); conditions: mRNA level, 48 h; actives raise or lower the signal
Procedure, shortened: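 qRT-PCR read-out (Fluidigm TaqMan, housekeeping-normalized) of mRNA change in human HepaRG cells after 48 h chemical exposure; 8-point curve, top 100 uM, half-log steps, 0.5% DMSO vehicle; gain or loss fitted relative to DMSO baseline.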

[7] = read-out: ABC Transporter (ABCC3), ABCC3 (gene 8714); assay: LTEA_HepaRG_ABCC3: Life Technologies and Expression Analysis (LTEA) Assay for ABC Transporter (ABCC3) using HepaRG (AID 2283462); conditions: mRNA level, 48 h; actives raise or lower the signal
Procedure, shortened: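 qRT-PCR read-out of ABCC3 transcript, normalized to three housekeeping genes (ACTB, GAPDH, POLR2A), after 48 h chemical exposure of human HepaRG cells. Eight half-log concentrations, highest 100 uM, in 0.5% DMSO; gain or loss fitted relative to DMSO baseline.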

[8] = read-out: ABC Transporter (ABCB11), ABCB11 (gene 8647); assay: LTEA_HepaRG_ABCB11: Life Technologies and Expression Analysis (LTEA) Assay for ABC Transporter (ABCB11) using HepaRG (AID 2283463); conditions: mRNA level, 48 h; actives raise or lower the signal
Procedure, shortened: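 Differentiated human HepaRG cells in serum-free induction medium, dosed in duplicate for 48 h. Eight-point half-log series from 100 uM in 0.5% DMSO; ABCB11 mRNA by qRT-PCR, normalized to ACTB, GAPDH, POLR2A, fitted bidirectionally versus DMSO.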

[9] = read-out: ABC Transporter (ABCC2), ABCC2 (gene 1244); assay: LTEA_HepaRG_ABCC2: Life Technologies and Expression Analysis (LTEA) Assay for ABC Transporter (ABCC2) using HepaRG (AID 2283464); conditions: mRNA level, 48 h; actives raise or lower the signal
Procedure, shortened: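 qRT-PCR (TaqMan, Fluidigm array) read-out of ABCC2 mRNA, normalized to three housekeeping genes. Differentiated HepaRG cells were treated 48 h in serum-free induction medium with 8-point half-log series from 100 uM in 0.5% DMSO; curves fitted bidirectionally relative to DMSO.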

[10] = read-out: Broad substrate specificity ATP-binding cassette transporter ABCG2 (Homo sapiens) (UniProt Q9UNQ0); assay: LTEA_HepaRG_ABCG2: Life Technologies and Expression Analysis (LTEA) Assay for ABC Transporter (ABCG2) using HepaRG (AID 2283465); conditions: mRNA level, 48 h; actives raise or lower the signal
Procedure, shortened: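 Differentiated HepaRG cells were exposed for 48 h in serum-free induction medium to 8 half-log concentrations, top 100 uM, in 0.5% DMSO. ABCG2 mRNA was measured by qRT-PCR, normalized to ACTB, GAPDH and POLR2A, with bidirectional fitting versus DMSO.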

[11] = read-out: ATP-citrate lyase (ACLY), ACLY (gene 47); assay: LTEA_HepaRG_ACLY: Life Technologies and Expression Analysis (LTEA) Assay for ATP-citrate lyase (ACLY) using HepaRG (AID 2283466); conditions: mRNA level, 48 h; actives raise or lower the signal
Procedure, shortened: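 Differentiated HepaRG cells exposed 48 h in serum-free induction medium to eight half-log concentrations up to 100 uM in 0.5% DMSO, duplicates. Transcript measured by Fluidigm TaqMan qRT-PCR, normalized to ACTB, GAPDH, POLR2A; bidirectional fit versus DMSO.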

[12] = read-out: Peroxisomal acyl-coenzyme A oxidase 1 (ACOX1) gene, ACOX1 (gene 51); assay: LTEA_HepaRG_ACOX1: Life Technologies and Expression Analysis (LTEA) Assay for Peroxisomal acyl-coenzyme A oxidase 1 (ACOX1) gene using HepaRG (AID 2283467); conditions: mRNA level, 48 h; actives raise or lower the signal
Procedure, shortened: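 HepaRG cells, plated 48 h then switched to serum-free induction medium, were exposed in duplicate for 48 h to 8-point half-log concentrations up to 100 uM in 0.5% DMSO. ACOX1 mRNA was measured by qRT-PCR, normalized to ACTB/GAPDH/POLR2A, and fitted bidirectionally versus DMSO.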

[13] = read-out: Alkaline Phosphatase, Placental (ALPP) gene, ALPP (gene 250); assay: LTEA_HepaRG_ALPP: Life Technologies and Expression Analysis (LTEA) Assay for Alkaline Phosphatase, Placental (ALPP) gene using HepaRG (AID 2283468); conditions: mRNA level, 48 h; actives raise or lower the signal
Procedure, shortened: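 qRT-PCR readout of ALPP mRNA (Fluidigm TaqMan), normalized to ACTB/GAPDH/POLR2A, after 48 h chemical exposure of HepaRG cells; 8-point half-log series, top 100 uM, 0.5% DMSO vehicle. Bidirectional curve fit versus DMSO baseline.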

[14] = read-out: Bcl-2 (BAX) gene, BAX (gene 581); assay: LTEA_HepaRG_BAX: Life Technologies and Expression Analysis (LTEA) Assay for Bcl-2 (BAX) gene using HepaRG (AID 2283470); conditions: mRNA level, 48 h; actives raise or lower the signal
Procedure, shortened: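 Differentiated HepaRG cells exposed 48 h in serum-free induction medium, eight half-log concentrations from 100 uM, in duplicate, 0.5% DMSO vehicle. BAX mRNA by TaqMan qRT-PCR, normalised to ACTB, GAPDH and POLR2A.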

[15] = read-out: adenosine kinase (ADK) gene, ADK (gene 132); assay: LTEA_HepaRG_ADK: Life Technologies and Expression Analysis (LTEA) Assay for adenosine kinase (ADK) gene using HepaRG (AID 2283471); conditions: mRNA level, 48 h; actives raise or lower the signal
Procedure, shortened: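 HepaRG (human liver), 48 h chemical exposure, 8-pt half-log series, top 100 uM, 0.5% DMSO vehicle. Readout: ADK mRNA by qRT-PCR vs housekeeping genes; bidirectional curve fit relative to DMSO baseline.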

[16] = read-out: Alpha-fetoprotein (AFP) gene, AFP (gene 174); assay: LTEA_HepaRG_AFP: Life Technologies and Expression Analysis (LTEA) Assay for Alpha-fetoprotein (AFP) gene using HepaRG (AID 2283472); conditions: mRNA level, 48 h; actives raise or lower the signal
Procedure, shortened: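 Differentiated human HepaRG cells exposed 48 h in serum-free induction medium, 8-point half-log series from 100 uM in 0.5% DMSO, duplicate. AFP mRNA by qRT-PCR, normalized to ACTB, GAPDH, POLR2A; bidirectional fit vs DMSO.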

[17] = read-out: BCL2L11 (gene 10018); assay: LTEA_HepaRG_BCL2L11: Life Technologies and Expression Analysis (LTEA) Assay for Bcl-2 (BCL2L11) gene using HepaRG (AID 2283473); conditions: mRNA level, 48 h; actives raise or lower the signal
Procedure, shortened: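 HepaRG, 48 h exposure, 8-pt half-log series from 100 uM in 0.5% DMSO, duplicates; qRT-PCR (Fluidigm TaqMan) for BCL2L11, housekeeping-normalized; bidirectional curve fit relative to DMSO baseline.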

[18] = read-out: Apolipoprotein A-V (APOA5) gene, APOA5 (gene 116519); assay: LTEA_HepaRG_APOA5: Life Technologies and Expression Analysis (LTEA) Assay for Apolipoprotein A-V (APOA5) gene using HepaRG (AID 2283474); conditions: mRNA level, 48 h; actives raise or lower the signal
Procedure, shortened: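 HepaRG, 48 h chemical exposure in serum-free induction medium, 8-pt half-log series (top 100 uM), 0.5% DMSO vehicle, duplicates. Readout: APOA5 mRNA by qRT-PCR, housekeeping-normalized; bidirectional fit vs DMSO baseline.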

[19] = read-out: Bcl-2 (BAD) gene, BAD (gene 572); assay: LTEA_HepaRG_BAD: Life Technologies and Expression Analysis (LTEA) Assay for Bcl-2 (BAD) gene using HepaRG (AID 2283469); conditions: mRNA level, 48 h; actives raise or lower the signal
Procedure, shortened: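 Differentiated HepaRG cells were exposed in duplicate in 0.5% DMSO for 48 h to eight-point half-log concentrations up to 100 uM. BAD mRNA was measured by Fluidigm TaqMan qRT-PCR, normalized to ACTB, GAPDH and POLR2A, and fitted bidirectionally against DMSO.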

[20] = CEETOX_H295R_TESTO: CeeTox H295R High-throughput Steroidogenesis Assay for Testosterone (TESTO) (AID 2283457); conditions: actives raise or lower the signal
Procedure, shortened: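 Readout: testosterone quantified by HPLC-MS/MS (C18, ESI positive) after MTBE liquid-liquid extraction of culture medium. Cells were H295R, 48 h chemical exposure per OECD 456 with modifications. Gain or loss of signal fitted relative to DMSO.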

Measured: AC50

Chain of Broad substrate specificity ATP-binding cassette transporter ABCG2 (Homo sapiens) (Q9UNQ0 whole entry, looked up): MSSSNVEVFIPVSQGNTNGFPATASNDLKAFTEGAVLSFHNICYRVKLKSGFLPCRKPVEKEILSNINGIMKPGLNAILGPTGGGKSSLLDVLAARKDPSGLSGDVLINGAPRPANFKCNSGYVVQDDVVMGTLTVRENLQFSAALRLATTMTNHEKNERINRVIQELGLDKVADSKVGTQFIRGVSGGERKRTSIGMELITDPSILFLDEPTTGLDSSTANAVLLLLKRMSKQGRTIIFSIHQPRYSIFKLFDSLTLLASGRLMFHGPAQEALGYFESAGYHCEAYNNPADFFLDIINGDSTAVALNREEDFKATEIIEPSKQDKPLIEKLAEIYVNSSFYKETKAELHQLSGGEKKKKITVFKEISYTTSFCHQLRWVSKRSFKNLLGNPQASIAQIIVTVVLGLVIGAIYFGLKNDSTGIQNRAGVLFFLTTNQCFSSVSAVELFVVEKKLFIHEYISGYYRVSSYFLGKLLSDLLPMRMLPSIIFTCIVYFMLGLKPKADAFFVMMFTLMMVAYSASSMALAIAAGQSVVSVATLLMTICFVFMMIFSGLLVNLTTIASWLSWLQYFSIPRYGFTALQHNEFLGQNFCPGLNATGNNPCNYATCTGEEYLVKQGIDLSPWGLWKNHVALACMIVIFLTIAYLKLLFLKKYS

C=CCCCCCCCCC(=O)O
active: [15] 0.00684 µM
not listed: [19] | [20]
inactive: all other assays above

O=C1CCCCCN1
not listed: [20]
inactive: all other assays above

O=C(O)c1cc(N=Nc2ccc(S(=O)(=O)Nc3ccccn3)cc2)ccc1O
not listed: [19] | [20]
inactive: all other assays above

COc1ccc2sc(C(=O)Nc3nnn[nH]3)c(OC(C)C)c2c1
inactive: [5] | [10] | [12] | [13] | [19] | [15] | [18]
active: [1] 25.2 µM | [2] 19.9 µM | [3] 31.4 µM | [4] 23.6 µM | [6] 43.9 µM | [7] 24.4 µM | [8] 12.1 µM | [9] 81 µM | [11] 11.9 µM | [14] 50 µM | [16] 59.5 µM | [17] 31.1 µM

CC/C(=C\C(=N/O)C(N)=O)C(C)[N+](=O)[O-] (configuration not stated)
not listed: [17] | [19] | [20]
inactive: all other assays above

COCCOc1cc2cc(C(=O)NC3CCN(C(C)C)CC3)n(CC(=O)Nc3ccc(Cl)cn3)c2cn1
active: [1] 31.4 µM | [4] 11.6 µM | [5] 20.6 µM | [7] 45 µM | [8] 59.5 µM | [9] 37.2 µM | [12] 39.4 µM | [16] 65 µM | [17] 15.2 µM | [18] 45 µM
inactive: [2] | [3] | [6] | [10] | [11] | [13] | [19] | [14] | [15]

Cc1ccc(O)cc1
not listed: [4] | [12] | [16]
inactive: all other assays above
